# Results: the supplement of paper PMC6555819
# Tested on: PPARg:RXRa 270nM:90nM, anti-RXR (NR concentration 270 nM, RXRa partner concentration 90 nM)
# Assay: PBM binding z-score (relative to random genomic background probes); higher = stronger binding; sequences stand for … in GC…GCGATTGACAGCGTAGAATGAAGG
# Procedure, shortened: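 Ligand-free nuclear receptor dimers were bound for 1 h to custom Agilent 4×180K protein-binding microarrays. Detection used antibodies against each partner (one per run). Binding z-scores rest on regression-normalized fluorescence, with random background probes as the reference.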
row,Sequence,PBM binding z-score
1,GCTGACGGGTCAAAGGTTATAGCATGAATAGAAT,8.11
2,ATCGAAAGGTTGACGAGGTGAGTATACACCGTTT,0.974
3,CCTAATGGGCCATTCAGAGGTCATTGATCATATG,2.27
4,CAAACTAGCTCAAGGTCAAAGTCGGTTTGTGCCA,2.95
5,TAGCCTAGATCAGATCGGGCCAGTATACGCTATA,-0.582
6,CCTAGCAGGTCAGGGTCACTCAAGCATTTCGCTT,4.22
7,TAGCCTAGGTCATGCGAGCCAGTATAGTGTCGGC,2.43
8,CCTACTGGGCCCAAAAGGTCATTGATGCCGATAA,3.47
9,TCTAGTTGGTCAAAGGTCACACATTCGAAATGCG,9.09
10,AGAATGAGGTTAAGAACAGGGAAACAGAATACAT,2.05
11,GATACAGGGTCAAGGCAAGAGTACGCGTATTGAT,5.4
12,CCTTACGGGTCAAGCTTATAGCACGGGTGGTACG,4.65
13,CTACCAAGGTGAACAAGGTCCTTGATTACTATTC,0.855
14,TCTCGGAGGACACGAAAGGTCAGAGCTCGACATC,2.8
15,TCTATTAGTTGATTACGGCAACCGAAACAGCGGA,1.95
16,ATCGAAAGGTCGGAGGTGAGTATACCCACCCGAA,3.13
17,TGAATGAGGTTAAAGTTCAGGGAACGTGGCGTCG,8.25
18,CCTTACGGGTCACTCCAGTTTATAGCATCGGAGT,3.3
19,ACTAGTAGTTGACTTAGGGCAACCGATACGACGC,-0.176
20,ACAGACAGGGGAGTGAAGGTAACTCAGCTGGACG,0.301

row,Sequence,PBM binding z-score
1,TAGCCTATGTCATGCGGGCCAGTATAGTGTCGGC,-0.476
2,CCTACTGGGCCAAAGGTCATTGTTTCCAATGCTC,10.6
3,CCGACTGGGGCAAGGTTACCTTAACGCACAGCCA,3.54
4,CATACAGGGTCAGATAGGCCAGAGTAGGGACGGC,2.6
5,CCAGACAGGTGAGAAGGGAACTCAGCCTCGATTA,0.174
6,CTCGAAAGGTCGTGCTCAGTTGAGTATACCAAAC,3.47
7,GGAACGAGGGCATTCGAGTTGATAGAATGGCGAT,0.758
8,ATCGAAAGGTCGACGAGGTGTGTATACACCGTTT,3.12
9,TCTAGTAGGTTACCAATGGGGCATTCAGCTTTCT,2.93
10,GCTAGCAGGGCATTTGGGTCACTCAATGACGGGC,1.08
11,ACAGACAAGTGAGTGAAGGTAACTCAGCTGGACG,-0.0179
12,TCGTATAGGTAAAAGGTGAAAGTCGGTGTGGTAA,7.01
13,GCTCGGAGGACAAGGTCAGAGCTTTGTCCGTAGA,1.67
14,CCGAGTAGGTTATGGCGCATTCAGGCAACGGTGA,0.503
15,CCTACTGGGCCATTCAGACGTCATTGATCATATG,0.206
16,AGAATGAGGTTACCAAAAATCAGGGAAACGCTTG,2.98
17,CCTCGGAGGACAGAAGTTCAGAGCTGTCCGCTTT,-0.616
18,GCTTGTAGATCAAGGTTAAGATAGACTAAGCTAA,2.1
19,CAAACTAGGTCAAGAGGTCAAAGTACGCTTCCCG,8.3
20,ATCGAAATGTCGACGAGGTGAGTATACACCGTTT,-0.108
